Only some compounds are listed: those with a hit (about 19% of all), similar ones and a draw of the others.
Giardia killer = kills Giardia lamblia; Giardia lamblia trophozoite viability; activity change, % at 7.66 µM, hits read low; hit rate 0.15% among 340,000; in the data active = activity change below about -80%; inconclusive = between about -30% and that limit;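 also: parasites exposed to compound for two days anaerobically before the ATP read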
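Killing of trophozoites was scored by loss of ATP luminescence after a 48 hrs anaerobic exposure to compounds at 37 deg C, using 100 cells per well.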
IL-1B inflam inh = inflammasome signaling inhibition, IL-1 beta readout; activity change, % at 57.5 µM; THP-1 LPS/ATP IL-1B secretion, AlphaLISA, 16 h; active compounds read low; AID 743279; hit rate 4.7% among 360,000; in the data active = activity change below about -50%; inconclusive = mostly about -30% to -49%
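Secreted IL-1B measured by AlphaLISA bead assay after 16 h compound exposure of THP-1 cells; compounds (final up to 57.5 uM) added 1 h before LPS (250 ng/mL) and ATP (1.25 mM) stimulation; lower signal means less secretion.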
DT40 TDP1 no CPT = qHTS for Inhibitors of human tyrosyl-DNA phosphodiesterase 1 (TDP1): qHTS in cells in absence of CPT; DT40 Tdp1-/- hTDP1 cells, no CPT, ATP luminescence, 48 h; Potency, µM (top dose mostly 46.2 µM), usual class: inhibitors; hit rate 15% among 420,000; AID 686978, 2013; also: nearly all actives have a fitted effect of over 55% in size
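Cells were dispensed at 400 per well, compounds added by pin tool, plates incubated ≥48 hr at 37 °C, then CellTiter-Glo added for 30 min at room temperature before luminescence reading. Line: DT40 Tdp1-/- complemented with hTDP1; camptothecin omitted.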
ELG1 repair inh = inhibitors of ELG1-dependent DNA repair in HEK293T cells; HEK293T ELG1-luciferase reporter, luminescence, 16 h; DNA damage induced by 5-fluorouridine; AID 504467; hit rate 2.3% among 330,000; Potency, µM (doses to about 46.1 µM), actives largely listed as inhibitors; also: nearly all actives have a fitted effect of over 55% in size
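Step one: seed 2,000 cells per well. Step two: pin-transfer compound or DMSO alongside 5-fluorouridine. Step three: incubate 16 hr, 37 °C, 5% CO2. Step four: add ONE-Glo, wait 30 min, read luminescence.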
TDP1 inh = TDP1 (human) enzyme inhibition; Potency, µM (highest dose often 130 µM), actives largely listed as inhibitors; hit rate 0.28% among 350,000; recombinant TDP1, AlphaScreen DNA substrate cleavage; Q9NUW8; also: nearly all actives have a fitted effect of over 40% in size
Target sequence (Q9NUW8 whole entry, looked up): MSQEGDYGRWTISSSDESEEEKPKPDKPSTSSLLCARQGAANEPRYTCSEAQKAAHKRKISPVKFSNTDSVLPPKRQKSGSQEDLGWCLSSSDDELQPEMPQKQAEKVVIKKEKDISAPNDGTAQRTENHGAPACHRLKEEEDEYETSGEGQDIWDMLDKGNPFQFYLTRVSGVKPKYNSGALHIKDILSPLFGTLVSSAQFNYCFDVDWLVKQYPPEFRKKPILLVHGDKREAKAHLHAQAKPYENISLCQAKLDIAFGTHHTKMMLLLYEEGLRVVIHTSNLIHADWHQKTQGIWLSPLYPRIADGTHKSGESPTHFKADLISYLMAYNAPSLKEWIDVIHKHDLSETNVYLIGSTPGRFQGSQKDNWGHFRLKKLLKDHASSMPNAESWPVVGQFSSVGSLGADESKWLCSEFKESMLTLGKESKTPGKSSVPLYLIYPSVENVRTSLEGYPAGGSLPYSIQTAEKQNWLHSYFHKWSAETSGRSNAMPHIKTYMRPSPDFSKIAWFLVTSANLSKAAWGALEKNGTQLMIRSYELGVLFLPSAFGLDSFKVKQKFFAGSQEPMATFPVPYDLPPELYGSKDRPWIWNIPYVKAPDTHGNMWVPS
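Steps: enzyme plus compound, 15 min RT; add biotin/phosphotyrosine-FITC oligonucleotide (15 nM final), react 5 min; add donor/acceptor beads (10 ug/ml final), 10 min; read AlphaScreen. Tdp1 at 1 nM final.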
DT40 TDP1 CPT = growth inhibition of DT40 Tdp1-/-;hTDP1 cells with camptothecin (screen for TDP1 inhibitors); AID 686979; hit rate 12% among 420,000; Potency, µM (doses to about 46.2 µM), most hits filed as inhibitors; chicken DT40 Tdp1-/-;hTDP1 cells + 20 nM CPT, ATP luminescence, 48 h; also: nearly all actives have a fitted effect of over 55% in size
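Chicken DT40 Tdp1-/- cells complemented with human TDP1, 400 cells/well, exposed to compounds plus 20 nM camptothecin for at least 48 h at 37 C; viability read as ATP content by CellTiter-Glo luminescence.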
Hits are given with their value; n = inactive; u = inconclusive; x = not tested or not shown; [ ] = another dose, or the depositor's remark. Unless noted, calls follow the shape of the dose curve; as a rule, active = well fitted curve in the direction sought with a large enough effect; inconclusive = small, poorly fitted or top-dose-only effect, or another doubt; inactive = no such curve, though single readings can be large; an effect the other way counts as inactive or inconclusive.

SMILES	Giardia killer	IL-1B inflam inh	DT40 TDP1 no CPT	ELG1 repair inh	TDP1 inh	DT40 TDP1 CPT
CCOC(=O)c1cccc(NC(=O)c2ccccc2C)c1	n	n	u	n	n	n
CN1CCC[C@H]1CCNc1ccc2c(=O)c3ccccc3n(C)c2c1	n	-72	u	x	x	u
COc1ccc(/C=N/NC(=S)Nc2ccccc2)cc1COc1cccc(C)c1C	n	n	u	n	x	u
COc1ccc(OC)c(-c2csc(NC(=O)CSCC(=O)Nc3cc(C)on3)n2)c1	n	n	n	n	n	n
C=CCC(O)CC1C2C(CC(O)CC=C)C3C1C3C2OC(C)(C)C (stereo not given)	x	x	x	x	n[21 µM]	x
CCOC(=O)C1CCCN(C(=O)c2ccc3nc(-c4ccccc4)c(-c4ccccc4)nc3c2)C1 (stereo not given)	n	n	21µM	n	n	u
C[C@@]12C(=O)N(c3ccc(C(F)(F)F)cc3)C(=O)N1[C@@H]1c3ccccc3OC[C@@H]1[C@H]2c1ccccc1	n	n	10µM	n	x	7.3µM
Cn1c(-n2cccc2)c(-c2c(-c3ccc(F)cc3)[nH]c3c2c(=O)[nH]c(=O)n3C)c(=O)[nH]c1=O	x	x	n	x	n	n
CCO[C@@H]1OC(C(=O)NCc2nc3ccccc3[nH]2)=C[C@H](C)[C@H]1CCCO	n	n	u	u	n	n
c1ccc(CNCCC(Cc2ccccc2)c2ccco2)cc1 (stereo not given)	n	-79.7	16.4µM	n	x	u
CCc1cnc2c(c1SCC(=O)Nc1ccc(OC)c(OC)c1)c(=O)n(C)c(=O)n2C	x	x	u	x	n	u
CCC(C)(C)c1ccc(OCCCC[n+]2cccc(C)c2)c(C(C)(C)CC)c1	n	-180	0.92µM	7.3µM	n	0.58µM
CCN(CC)S(=O)(=O)c1cc(NC(=O)C2CCN(c3ncnc4sc(C)c(C)c34)CC2)ccc1Cl	n	n	20.6µM	u	n	14.6µM
O=C1c2cccc3c([N+](=O)[O-])ccc(c23)C(=O)N1O	n	n	2.31µM	n	x	2.06µM
CC(=O)Nc1ccc(SCC(CC(C)C)N2CCN(CCc3ccccc3)CCC2=O)cc1 (stereo not given)	n	x	x	x	n	x
Clc1ccc(C(c2cccs2)N2CCNCC2)cc1 (stereo not given)	x	-50.2	18.4µM	x	x	13µM
Cc1cc(OCC(=O)N(Cc2ccc(N(C)C)cc2)CC2CCCO2)ccc1Cl (stereo not given)	x	x	n	x	n	23.1µM
Cc1ccc2c(c1)C(=O)C(=O)N2Cc1ccccc1	n	n	1.03µM	n	n	1.16µM
COC(=O)c1[nH]c2ccccc2c1NC(=O)CN1CCN(C/C=C/c2ccccc2)CC1	n	-76	u	8.2µM	n	26µM
COC(=O)c1ccc([C@H]2CC(=O)O2)cc1	n	-95.6	u	n	x	u
Oc1ccc(COc2ccccc2Cl)c2cccnc12	x	x	x	x	n	x
COc1ccc(NC(=O)CN2C(=O)CSc3ccc(S(=O)(=O)N(C)C)cc32)cc1Cl	x	x	u	x	n	23µM
O=[N+]([O-])c1ccc2[nH]c(=S)[nH]c2c1	n	n	n	x	x	n
CC(=O)NCCC(Cc1ccccc1)c1ccco1 (stereo not given)	u	n	n	u	n	n
COc1ccccc1CNC(=O)c1ccc(-c2ccccc2)cc1	n	n	n	u	n	n
SMILES	Giardia killer	IL-1B inflam inh	DT40 TDP1 no CPT	ELG1 repair inh	TDP1 inh	DT40 TDP1 CPT
COC(CNC(=O)Cc1c(C)nc2c(-c3ccccc3)c(C)nn2c1C)OC	n	n	n	n	n	n
CC(=O)C1CCC2C3CCC4=CC(=O)C=CC4(C)C3CCC12C (stereo not given)	n	n	12µM	x	x	21µM
CCc1ccc([C@@H]2CC=C(C(=O)O)[C@H](c3ccccc3)N2S(=O)(=O)c2ccc(C)cc2)cc1	u	n	n	n	n	n
CCOc1ccc(NC(=O)c2ccc(NC(=O)c3ccc(NC(N)=O)cc3)cc2)cc1	n	n	n	u	56.2µM	n
N#C/C(=C\c1ccccc1)c1nc(-c2cc3c(ccc4ccccc43)oc2=O)cs1	x	x	n	x	n[12.3 µM]	n
COc1ccc2c(c1)N(C[C@H](C)CN(C)C)c1ccccc1S2	n	u	u	x	x	u
CCOC(=O)C1=CC[C@@H](c2ccccc2C(F)(F)F)N(S(=O)(=O)c2ccc(C)cc2)[C@H]1c1ccc(C#N)cc1	x	n	13µM	x	x	15µM
CCCCC(c1nc2ccccc2[nH]1)n1c(=O)c(-c2ccccc2)nc2cc(C)c(C)cc21 (stereo not given)	x	n	n	x	x	u
COc1ccc(NC(=O)c2cccc(NC(=O)C(C)C)c2)c([N+](=O)[O-])c1	n	n	16.4µM	n	n	u
CC(C)(O)[C@H](O)Cc1cc2ccc(=O)oc2cc1O[C@@H]1O[C@H](CO)[C@@H](O)[C@H](O)[C@H]1O	n	n	n	n	n	n
Clc1ccc(OCCn2c(-c3ccco3)nc3ccccc32)cc1	n	n	u	n	n	u
COc1ccc(-c2nn(-c3ccccc3)cc2C(=O)Nc2nccs2)cc1	n	u	u	6.51µM	n	u
CCOC(=O)c1ccc(N2C(=O)c3n[nH]c(-c4ccco4)c3C2c2ccc([N+](=O)[O-])cc2)cc1 (stereo not given)	n	u	12µM	23µM	n	23µM
COc1ccc(/C=N/NC(=O)c2ccn[nH]2)cc1COc1ccc([N+](=O)[O-])c(C)c1	n	u	u	u	n	u
O=C(NNc1nc(-c2ccccc2)cs1)c1cccs1	n	n	23µM	n	x	u
COc1ccc(CCNc2nc(C)nc3c2nnn3Cc2ccccc2)cc1	n	n	n	n	x	n
Cc1cc(C)c(S(=O)(=O)NCc2ccc3c(c2)cc(C)n3C)c(C)c1	n	n	23µM	n	n	u
Cc1ccc(NC(=O)Cc2cn(C)c3ccccc23)cc1F	n	n	n	n	n	n
COc1ccc(NC(=O)N(C)C[C@H]2Oc3ccc(NC(=O)C4CCCCC4)cc3C(=O)N([C@H](C)CO)C[C@@H]2C)cc1	n	n	n	n	n	n
COCCN(CC1CCCN(C2Cc3ccccc3C2)C1)C(=O)CCC(C)=O (stereo not given)	n	n	n	n	x	n
Cc1ccc(NC(=O)CN2C(=O)c3ccccc3Sc3ccc(C(=O)N4CCOCC4)cc32)cc1C	x	x	n	x	n	n
C#Cc1ccc([C@@H]2C=C(C(=O)NCc3nc4ccccc4[nH]3)O[C@H](OCC)[C@H]2CCCO)cc1	n	n	u	n	n	u
O=C(Nc1cccc(C(=O)Nc2ccc(F)cc2F)c1)c1ccccc1	n	n	u	u	x	n
O=C(Cc1csc(NC(=O)Nc2cccc(Cl)c2)n1)NC1CCCC1	n	n	u	n	n	u
COc1cccc(CC(NC(C)=O)C(=O)NC2CCN(c3c(Cc4ccccc4)c(C)nc4ncnn34)CC2)c1 (stereo not given)	n	n	n	u	n	n
CC(=O)NC(c1cccc(F)c1)c1nc(-c2cccc(C(C)C)c2)cs1 (stereo not given)	x	n	20.6µM	x	x	25.9µM
CO[C@@H]1c2cc(F)ccc2/C(=C\CCOC(=O)C/C=C/c2ccccc2)[C@H]1C	x	x	x	x	n	x
CC[C@@H]1C(=O)[C@H](Cc2ccccc2)[C@H]2CCCC(=O)N3CC[C@@H]1[C@@H]23	n	n	u	x	x	n
